Molecules are shown by their SMILES. A number with no mark means an inactive call. Inconclusive results are not listed. Activity calls are given as the source filed them. Unless noted, the call rests on the fitted dose curve; in most records, active means well fitted curve in the direction sought with a large enough effect in the repeat runs; inconclusive means weak or mixed curves; inactive means no such curve, though single readings can be large; an effect the other way counts as inactive or inconclusive.

A short description of assay [1]: qHTS assay to identify small molecule agonists of the hypoxia (HIF-1) signaling pathway - cell viability counter screen (AID 1224844; calls by dose curve; further: nearly all actives have a fitted effect of over 50% in size; further: potency means the concentration at half of the fitted maximal effect; on activity change, negative = cytotoxicity: on the % scale 0 is the no-effect control and ±100 the full control effect). In short, it runs like this:
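In this counter screen, HRE-bla ME-180 cell viability after 17 hrs of compound exposure at 37C was read by CellTiter-Glo luminescence, multiplexed with the beta-lactamase reporter measurement.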
In general terms: In qHTS, concentration-response curves come from the screen itself.

Assay [2] in a line: qHTS assay to identify small molecule agonists of H2AX (AID 1224845; active means well fitted activation curve with a large enough effect in the signal ratio in the repeat runs, not every such curve was filed as active; the % refers to the signal ratio; further: on the % scale 0 is the no-effect control and ±100 the full control effect). In short, it runs like this: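 Wild-type CHO-K1 cells, plated overnight, exposed 3hr at 37C to 15 concentrations (0.76% DMSO final). Lysed, then HTRF anti-pH2AX (S139) cryptate and anti-H2AX-d2 antibodies, 24 hr room temperature; 665/620 nm emission read.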
Assay [3] in a line: qHTS assay to identify small molecule agonists of H2AX - cell viability counter screen (AID 1224847; calls by dose curve; further: nearly all actives have a fitted effect of over 30% in size; further: potency means the concentration at half of the fitted maximal effect; on activity change, negative = cytotoxicity: top concentration of the series differs between compounds; on the % scale 0 is the no-effect control and ±100 the full control effect). In short, it runs like this: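 Cells plated first: CHO-K1, 1000 per well in 10% FBS medium, incubated overnight at 37C. Then 15-point compound titration added (final DMSO 0.76%) for 3 hr. Finally CellTiter-Glo added and luminescence read.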
The nature of assay [4]: A CellTox Green Cytotoxicity Assay to monitor cytotoxicity in HEK293 cells - 0 hour (AID 1224869). Further: on the % scale 0 is the no-effect control and ±100 the full control effect; nearly all actives have a fitted effect of over 50% in size. In short, it runs like this:
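Real-time, in one plate: 600 HEK293 cells/well with dead-cell DNA dye, pinned compound after 5 h, 37 C incubation over 40 h; viable cells give no appreciable fluorescence.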

Assay [5] can be described thus: qHTS RealTime-Glo MT Cell Viability Assay in HepG2 cells - 40 hour (AID 1224870). Further: on the % scale 0 is the no-effect control and ±100 the full control effect; nearly all actives have a fitted effect of over 50% in size. In short, it runs like this:
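HepG2 cells (600/well) mixed with RealTime-Glo MT reagent, settled 5 h at 37 C/5% CO2 before compound addition. Nonlytic NanoLuc luminescence from viable-cell prosubstrate reduction read repeatedly during 40 h treatment at 37 C.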

A short description of assay [6]: qHTS assay to identify small molecule agonists of the estrogen related receptor (ERR) signaling pathway from Tox21 library (AID 1224849; calls by dose curve; further: on the % scale 0 is the no-effect control and ±100 the full control effect; nearly all actives have a fitted effect of over 15% in size). The conditions noted are these: ERR reporter cell line, ONE-Glo luciferase, 18 h; at 92.4 µM (top of the series) unless noted. In short, it runs like this: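 Luciferase activity in ERR pathway reporter cells served as the agonist readout; exposure lasted 18 h at 37 C, with ONE-Glo detection after 30 min at room temperature.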

Assay [7] can be described thus: qHTS RealTime-Glo MT Cell Viability Assay in HepG2 cells - 24 hour (AID 1224867). Further: nearly all actives have a fitted effect of over 50% in size. Further: potency means the concentration at half of the fitted maximal effect. In short, it runs like this: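 HepG2 cells (600/well) were dispensed with RealTime-Glo reagents, incubated 5 h at 37 °C, then treated with compounds in DMSO for up to 40 h. Nonlytic NanoLuc luminescence reflecting viable cells was read at each stated time point.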
A short description of assay [8]: qHTS RealTime-Glo MT Cell Viability Assay in HEK293 cells - 32 hour (AID 1224868). Further: nearly all actives have a fitted effect of over 50% in size. Further: potency means the concentration at half of the fitted maximal effect. In short, it runs like this: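 HEK293 cells seeded with NanoLuc/prosubstrate reagent, rested 5 h at 37 C, then dosed and kept at 37 C up to 40 h. Nonlytic real-time luminescence from viable cells read at 0, 8, 16, 24, 32 and 40 h.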
Assay [9] can be described thus: qHTS assay to identify small molecule antagonists of the estrogen related receptor (ERR) signaling pathway from Tox21 library (AID 1224848). In short, it runs like this: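 Compounds dissolved in DMSO are pin-transferred onto ERR reporter cells (2,000 per well) that have settled for 6 h at 37 C. Plates then incubate 18 h at 37 C before ONE-Glo luciferase reagent and a luminescence read 30 min later.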

The nature of assay [10]: qHTS assay to identify small molecule agonists of the hypoxia (HIF-1) signaling pathway (AID 1224846; active means well fitted activation curve with a large enough effect in the signal ratio in the repeat runs, not every such curve was filed as active; the % refers to the signal ratio; further: on the % scale 0 is the no-effect control and ±100 the full control effect). In short, it runs like this:
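ME-180 HRE-bla reporter cells; compounds in DMSO, 17 h at 37C; read-out beta-lactamase via CCF4-AM FRET.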

Consider `O[C@@H](COc1cccc2ncccc12)CN1CCN(C2c3ccccc3[C@@H]3[C@H](c4ccccc42)C3(F)F)CC1` (some centres undefined), for which the Potency entry in assay [1], in [2], in assay [3], in assay [4] and in [5] was “inactive” throughout.
For the compound `O=C1CCCCCCCCCCCC(=O)OCCO1`, the Potency entry in [1], in [2], in [7], in assay [8], in assay [4] and in assay [5] was “inactive” throughout. For the same compound, the activity change, positive = activation in [6] is 1.67%.
As for `CCCCC`, the Potency entry in assay [1], in assay [2], in [3], in assay [7], in [8] and in assay [5] was “inactive” each time.
With `C/C=C(/C(=C/C)c1ccc(OC(C)=O)cc1)c1ccc(OC(C)=O)cc1`, the Potency entry in [1], in assay [2], in assay [3], in assay [7], in assay [8] and in [4] was “inactive” each time. Besides, in assay [5], the Potency result was “inactive”.
As to `OCCNCc1ccccc1`, the Potency entry in assay [1], in assay [2], in assay [3], in assay [7], in [8] and in assay [4] was “inactive” throughout. In assay [5], the Potency entry is “inactive”.
On to `COC(=O)C1=C(C)NC(COC(N)=O)=C(C(=O)OC(C)C)C1c1cccc(Cl)c1Cl` (centres undefined), for which the Potency result in assay [1], in assay [2] and in assay [4] was “inactive” throughout. In addition, the Potency in assay [9] is 26.6 µM (active); in assay [7], 23.9 µM (active); in [8] it was 26.8 µM (active). The activity change, positive = activation in assay [6] is -36.5% [at 42.5 µM].
On to `Cc1ccc(C(C)OC(=O)C2(C)CCC(C(=O)O)C2(C)C)cc1` (centres undefined), for which the Potency result in assay [1], in assay [2], in assay [3], in assay [7], in assay [8] and in assay [4] was “inactive” in each case. Further, the Potency entry in assay [5] was “inactive”.
Turning to `CCCCNc1ccc(C(=O)OCCOCCOCCOCCOCCOCCOCCOCCOCCOC)cc1`, the Potency entry in [1], in assay [2], in [3], in assay [7], in assay [4] and in assay [5] was “inactive” in each case. The activity change, positive = activation in assay [6] is -27.3% [at 42.5 µM].
For the compound `CCN(CC)CCOC(=O)C(Cc1cccc2ccccc12)CC1CCCO1` (centres undefined), the Potency result in assay [1], in assay [2], in assay [3], in assay [7], in assay [4] and in assay [5] was “inactive” each time.
As to `C[N+](C)(C)CCOC(=O)CCC(=O)OCC[N+](C)(C)C`, the Potency result in [1], in [2], in [3], in assay [7], in assay [8] and in assay [4] was “inactive” in each case. Further, in assay [5], the Potency result is “inactive”.
On to `C=C1C(=C/C=C2\CCC[C@]3(C)[C@@H]([C@H](C)/C=C/[C@@H](O)C4CC4)CC[C@@H]23)C[C@@H](O)C[C@@H]1O`, for which the Potency entry in assay [1], in assay [2], in [7], in assay [4] and in assay [5] was “inactive” throughout. Further, the Potency in [9] was 13.3 µM (active); in [8] it was 16.9 µM (active). Besides, the activity change, positive = activation in assay [6] was -57.7% [at 42.5 µM].
Turning to `CC1CCC(=O)C1=O` (centres undefined), the Potency result in assay [1], in [2], in assay [3], in assay [7], in assay [8] and in assay [4] was “inactive” each time. Also, the Potency result in assay [5] is “inactive”.
Turning to `Cc1cc(C(=O)O)ccc1[N+](=O)[O-]`, the Potency result in assay [1], in assay [2], in [3], in assay [7], in assay [8] and in assay [4] was “inactive” in each case. Further, the Potency result in assay [5] was “inactive”.
Turning to `Cc1[nH]c(C)c(Cl)c(=O)c1Cl`, the activity change, negative = cytotoxicity in assay [1] was 12.4% [at 15.8 µM]; in assay [3] it was -0.294% [at 31.6 µM]; in [7], 3.53% [at 15.8 µM]. The activation (H2AX phosphorylation) in [2] was 1.85% [at 31.6 µM]. Also, the activity change, negative = cytotoxic in assay [8] was -20.8% [at 15.8 µM]; in assay [5], 1.26% [at 15.8 µM]. Moreover, the cytotoxicity in assay [4] is 2.83% [at 15.8 µM].
For the compound `CCCCC/C=C\C/C=C\CCCCCCCC(=O)NC(C)c1ccccc1` (centres undefined), the Potency entry in [1], in [2], in assay [7], in [8], in assay [4] and in assay [5] was “inactive” in each case. In addition, the activity change, positive = activation in assay [6] is -35.5% [at 42.5 µM].
Regarding `NCC(=O)CCC(=O)O`, the Potency result in [1], in [2], in [3], in assay [7], in assay [8] and in assay [4] was “inactive” throughout. Also, the Potency entry in assay [5] is “inactive”.
`CC(=O)c1ccc2c(c1)N(CCCN(C)C)c1ccccc1S2`: the Potency result in assay [1], in assay [2], in [3], in assay [7], in assay [4] and in [5] was “inactive” throughout.
Consider `O=C1C(O)=C(O)C(=O)C(O)=C1O`, for which the Potency entry in [1], in assay [2], in assay [3], in assay [7], in assay [8] and in [4] was “inactive” in each case. Besides, the Potency entry in assay [5] was “inactive”.
In the case of `CN(C)c1ccc(C(c2ccccc2)c2ccc(N(C)C)cc2)cc1`, the Potency result in [1], in [2], in assay [3], in [7], in assay [4] and in [5] was “inactive” each time. The activity change, positive = activation in assay [6] was -34.5%.
Consider `C#C[C@]1(O)CC[C@H]2[C@@H]3CCc4cc(OC5CCCC5)ccc4[C@H]3CC[C@@]21C`, for which the Potency in [1] is 15.1 µM (active); in assay [3] it was 49.2 µM (active); in [8], 23.9 µM (active). Further, the Potency entry in assay [2], in [4] and in [5] was “inactive” each time.
As for `COc1cc2nc(N(C)CCCNC(=O)C3CCCO3)nc(N)c2cc1OC` (centres undefined), the Potency result in [1], in assay [10], in assay [3], in [7], in assay [4] and in assay [5] was “inactive” each time. Further, in assay [9], the Potency is 9.44 µM (active). In addition, in assay [6], the activity change, positive = activation is -34.3% [at 42.5 µM].
On to `CC1OC(=O)C(C)OC1=O` (centres undefined), for which the Potency entry in assay [1], in assay [10], in assay [3], in [7], in [8] and in assay [4] was “inactive” in each case. Also, the Potency result in assay [5] is “inactive”.
As for `CC(CC=O)c1ccccc1` (centres undefined), the Potency result in assay [1], in assay [2], in assay [7], in assay [8], in assay [4] and in [5] was “inactive” in each case.
Regarding `Brc1c2ccccc2cc2ccccc12`, the Potency result in [1], in assay [2], in assay [7], in assay [4] and in assay [5] was “inactive” each time.
Consider `O=C(O)C1(C(=O)O)CCC1.[NH2-].[NH2-].[Pt+2]`, for which the Potency result in assay [1], in assay [2], in [7], in assay [8], in [4] and in [5] was “inactive” throughout.
For the compound `COS(=O)(=O)C(F)(F)F`, the Potency result in [1], in assay [10], in [3], in assay [7], in assay [8] and in assay [4] was “inactive” in each case. The Potency result in assay [5] is “inactive”.

For the origin of these results see PubChem BioAssay (Tox21).
